Several values for one entry are separate records, joined by “and”; a condition that tells them apart may be missing. Equal entries are not always repeated. The campaign covered roughly 5,500 compounds. About 2,000 (36%) were called active. Inconclusive results (about 18%) are left out. No stated cut-off is given here; in the data, active means normalized growth mostly below about 0.91 (no sharp cut-off); inconclusive means no clear call, values can overlap the other calls; inactive means mostly above about 0.92. The list shows a part of the results.
Experiment: chemical genetic growth profiling, strain panel (AID 1159580);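 further: tested at 20 µM; growth read once vehicle control cultures reached saturation at 30 °C; 1 = growth at the plate median or of vehicle wells; lower values mean less growth of the strain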
Conditions: growth OD

Measured: normalized growth

CN(C)c1ccc(O)c2c1C[C@H]1C[C@H]3[C@H](N(C)C)C(=O)C(C(N)=O)=C(O)[C@@]3(O)C(=O)C1=C2O
inactive: S. cerevisiae deletion strains, locus YAL013W, strain DEP1, hits give low values 0.988 | S. cerevisiae deletion strains, locus YBR021W, strain FUR4, hits give low values 0.915 | S. cerevisiae deletion strains, locus YBR229C, strain ROT2, hits give low values 0.947 | S. cerevisiae deletion strains, locus YCL029C, strain bik1, hits give low values 0.992 | S. cerevisiae deletion strains, locus YDL035C, strain GPR1, hits give low values 0.963 | S. cerevisiae deletion strains, locus YDL074C, strain BRE1, hits give low values 1 | S. cerevisiae deletion strains, locus YDL101C, strain DUN1, hits give low values 0.969 | S. cerevisiae deletion strains, locus YDL134C, strain PPH21, hits give low values 0.976 | S. cerevisiae deletion strains, locus YDL185W, strain tfp1, hits give low values 0.983 | S. cerevisiae deletion strains, locus YDL192W, strain arf1, hits give low values 0.962 | S. cerevisiae deletion strains, locus YDR101C, strain arx1, hits give low values 1 | S. cerevisiae deletion strains, locus YDR150W, strain NUM1, hits give low values 0.975 | S. cerevisiae deletion strains, locus YDR162C, strain NBP2, hits give low values 0.964 | S. cerevisiae deletion strains, locus YDR318W, strain mcm21, hits give low values 0.996 | S. cerevisiae deletion strains, locus YDR388W, hits give low values 0.997 | S. cerevisiae deletion strains, locus YDR502C, strain sam2, hits give low values 0.986 | S. cerevisiae deletion strains, locus YEL061C, strain CIN8, hits give low values 0.984 | S. cerevisiae deletion strains, locus YER110C, hits give low values 0.974 | S. cerevisiae deletion strains, locus YER155C, strain BEM2, hits give low values 1.03 | S. cerevisiae deletion strains, locus YER167W, strain BCK2, hits give low values 0.984 | S. cerevisiae deletion strains, locus YGL078C, strain dbp3, hits give low values 0.974 | S. cerevisiae deletion strains, locus YGL086W, strain mad1, hits give low values 0.98 | S. cerevisiae deletion strains, locus YGL248W, strain PDE1, hits give low values 0.974 | S. cerevisiae deletion strains, locus YGR078C, strain PAC10, hits give low values 0.966 | S. cerevisiae deletion strains, locus YGR135W, strain pre9, hits give low values 0.974 | S. cerevisiae deletion strains, locus YGR229C, strain SMI1, hits give low values 0.987 | S. cerevisiae deletion strains, locus YGR252W, strain gcn5, hits give low values 0.802 | S. cerevisiae deletion strains, locus YHR030C, strain SLT2, hits give low values 0.992 | S. cerevisiae deletion strains, locus YHR079C, strain IRE1 (second series), hits give low values 1 | S. cerevisiae deletion strains, locus YHR079C, strain IRE1, hits give low values 1.01 | S. cerevisiae deletion strains, locus YHR094C, strain hxt1, hits give low values 1.01 | S. cerevisiae deletion strains, locus YHR129C, strain ARP1, hits give low values 0.99 | S. cerevisiae deletion strains, locus YHR200W, strain rpn10, hits give low values 0.989 | S. cerevisiae deletion strains, locus YIL066C, strain RNR3, hits give low values 0.96 | S. cerevisiae deletion strains, locus YIL073C, strain SPO22, hits give low values 0.959 | S. cerevisiae deletion strains, locus YIL125W, strain kgd1, hits give low values 0.979 | S. cerevisiae deletion strains, locus YIR030C, strain dcg1, hits give low values 0.987 | S. cerevisiae deletion strains, locus YJL095W, strain BCK1, hits give low values 0.986 and 0.993 | S. cerevisiae deletion strains, locus YJL134W, strain LCB3, hits give low values 0.981 | S. cerevisiae deletion strains, locus YJL168C, strain set2, hits give low values 0.995 | S. cerevisiae deletion strains, locus YJL187C, strain SWE1 (second series), hits give low values 0.966 | S. cerevisiae deletion strains, locus YJR043C, strain POL32, hits give low values 0.992 | S. cerevisiae deletion strains, locus YJR066W, strain TOR1, hits give low values 0.941 | S. cerevisiae deletion strains, locus YJR075W, strain HOC1, hits give low values 1 | S. cerevisiae deletion strains, locus YKL009W, strain mrt4, hits give low values 0.974 | S. cerevisiae deletion strains, locus YKL068W, hits give low values 0.995 | S. cerevisiae deletion strains, locus YKL085W, strain MDH1 (second series), hits give low values 0.982 | S. cerevisiae deletion strains, locus YKL085W, strain MDH1, hits give low values 0.982 | S. cerevisiae deletion strains, locus YKL190W, strain CNB1, hits give low values 0.998 | S. cerevisiae deletion strains, locus YKR001C, strain vps1, hits give low values 0.966 | S. cerevisiae deletion strains, locus YLR039C, strain RIC1, hits give low values 0.937 | S. cerevisiae deletion strains, locus YLR058C, strain SHM2, hits give low values 0.957 | S. cerevisiae deletion strains, locus YLR102C, strain apc9, hits give low values 0.989 | S. cerevisiae deletion strains, locus YLR113W, strain HOG1, hits give low values 1.01 | S. cerevisiae deletion strains, locus YLR262C, strain YPT6, hits give low values 0.895 | S. cerevisiae deletion strains, locus YLR268W, strain sec22, hits give low values 1.04 | S. cerevisiae deletion strains, locus YLR330W, strain CHS5, hits give low values 0.989 | S. cerevisiae deletion strains, locus YLR342W, strain FKS1 (second series), hits give low values 0.851 | S. cerevisiae deletion strains, locus YLR371W, strain rom2, hits give low values 0.98 | S. cerevisiae deletion strains, locus YLR418C, strain cdc73, hits give low values 0.909 | S. cerevisiae deletion strains, locus YML016C, strain PPZ1, hits give low values 0.974 | S. cerevisiae deletion strains, locus YML032C, strain rad52, hits give low values 1 | S. cerevisiae deletion strains, locus YML124C, strain tub3, hits give low values 0.991 | S. cerevisiae deletion strains, locus YMR078C, strain ctf18, hits give low values 0.993 | S. cerevisiae deletion strains, locus YMR223W, strain ubp8, hits give low values 0.934 | S. cerevisiae deletion strains, locus YMR263W, strain SAP30, hits give low values 0.991 | S. cerevisiae deletion strains, locus YMR307W, strain GAS1, hits give low values 0.879 | S. cerevisiae deletion strains, locus YNL067W, strain RPL9B, hits give low values 1 | S. cerevisiae deletion strains, locus YNL128W, strain TEP1, hits give low values 0.922 | S. cerevisiae deletion strains, locus YNL153C, strain GIM3, hits give low values 0.985 | S. cerevisiae deletion strains, locus YNL183C, strain NPR1, hits give low values 0.968 | S. cerevisiae deletion strains, locus YNL233W, strain BNI4, hits give low values 1 | S. cerevisiae deletion strains, locus YNL250W, strain rad50, hits give low values 0.975 | S. cerevisiae deletion strains, locus YNL271C, strain bni1, hits give low values 0.989 | S. cerevisiae deletion strains, locus YNL298W, strain CLA4, hits give low values 0.987 | S. cerevisiae deletion strains, locus YNL307C, strain MCK1, hits give low values 0.997 | S. cerevisiae deletion strains, locus YNL322C, strain KRE1, hits give low values 0.993 | S. cerevisiae deletion strains, locus YNR052C, strain pop2, hits give low values 0.978 | S. cerevisiae deletion strains, locus YOL006C, strain TOP1, hits give low values 0.887 | S. cerevisiae deletion strains, locus YOL012C, strain htz1 0.571 | S. cerevisiae deletion strains, locus YOL147C, strain pex11, hits give low values 0.994 | S. cerevisiae deletion strains, locus YOR061W, strain CKA2, hits give low values 0.967 | S. cerevisiae deletion strains, locus YOR069W, strain VPS5, hits give low values 0.985 | S. cerevisiae deletion strains, locus YOR136W, strain idh2, hits give low values 0.978 | S. cerevisiae deletion strains, locus YOR144C, strain elg1, hits give low values 0.996 | S. cerevisiae deletion strains, locus YOR184W, strain ser1, hits give low values 0.985 | S. cerevisiae deletion strains, locus YOR231W, strain MKK1, hits give low values 1.01 | S. cerevisiae deletion strains, locus YOR316C, strain cot1, hits give low values 0.998 | S. cerevisiae deletion strains, locus YPL055C, strain LGE1, hits give low values 0.958 | S. cerevisiae deletion strains, locus YPL241C, strain CIN2, hits give low values 0.981 | S. cerevisiae deletion strains, locus YPL256C, strain CLN2, hits give low values 1.01 | S. cerevisiae deletion strains, locus YPR119W, strain clb2, hits give low values 0.996 | S. cerevisiae deletion strains, locus YPR141C, strain kar3, hits give low values 0.997 | S. cerevisiae deletion strains, locus YPR163C, strain tif3, hits give low values 0.99 | S. cerevisiae deletion strains, locus YPR167C, strain met16, hits give low values 1 | S. cerevisiae deletion strains, strain wtn01, hits give low values 1.02 | S. cerevisiae strains, strain wild type, hits give low values 0.981

Source: PubChem BioAssay AID1159580 (chemical genetic matrix, 2015)
